Out of some 5,500 compounds screened, about 2,000 (36%) were called active. About 18% were inconclusive and are not listed. Rule as the data show it: active = normalized growth mostly below about 0.91 (no sharp cut-off); inconclusive = no clear call, values can overlap the other calls; inactive = mostly above about 0.92. The list shows a part of the results.
Test: chemical genetic growth profiling, strain panel (AID 1159580);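 also: tested at 20 µM; growth read once vehicle control cultures reached saturation at 30 °C; 1 = growth at the plate median or of vehicle wells; lower values mean less growth of the strain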
Details: growth OD

Measured: normalized growth

C[C@@H]1CC2C3C[C@H](F)C4=CC(=O)C=C[C@]4(C)[C@@]3(F)[C@@H](O)C[C@]2(C)[C@@]1(O)C(=O)COC(=O)C(C)(C)C (some centres not stated)
inactive: S. cerevisiae deletion strains, locus YJR075W, strain HOC1, hits give low values 0.997 | S. cerevisiae deletion strains, locus YKL009W, strain mrt4, hits give low values 0.982 | S. cerevisiae deletion strains, locus YKL068W, hits give low values 1.01 | S. cerevisiae deletion strains, locus YKL085W, strain MDH1 (second series), hits give low values 1 | S. cerevisiae deletion strains, locus YKL085W, strain MDH1, hits give low values 1 | S. cerevisiae deletion strains, locus YKL160W, strain elf1, hits give low values 0.978 | S. cerevisiae deletion strains, locus YKL190W, strain CNB1, hits give low values 0.997 | S. cerevisiae deletion strains, locus YKR001C, strain vps1, hits give low values 0.988 | S. cerevisiae deletion strains, locus YKR026C, strain gcn3, hits give low values 0.997 | S. cerevisiae deletion strains, locus YKR091W, strain srl3, hits give low values 0.996 | S. cerevisiae deletion strains, locus YLL001W, strain dnm1, hits give low values 0.987 | S. cerevisiae deletion strains, locus YLL026W, hits give low values 0.984 | S. cerevisiae deletion strains, locus YLL041C, strain sdh2, hits give low values 1.01 | S. cerevisiae deletion strains, locus YLR027C, strain aat2, hits give low values 0.987 | S. cerevisiae deletion strains, locus YLR039C, strain RIC1, hits give low values 1.02 | S. cerevisiae deletion strains, locus YLR058C, strain SHM2, hits give low values 1.01 | S. cerevisiae deletion strains, locus YLR102C, strain apc9, hits give low values 1.01 | S. cerevisiae deletion strains, locus YLR113W, strain HOG1, hits give low values 0.969 | S. cerevisiae deletion strains, locus YLR221C, strain rsa3, hits give low values 0.99 | S. cerevisiae deletion strains, locus YLR258W, strain gsy2, hits give low values 0.995 | S. cerevisiae deletion strains, locus YLR262C, strain YPT6 (second series), hits give low values 0.98 | S. cerevisiae deletion strains, locus YLR262C, strain YPT6, hits give low values 0.977 | S. cerevisiae deletion strains, locus YLR268W, strain sec22, hits give low values 0.984 | S. cerevisiae deletion strains, locus YLR320W, strain mms22, hits give low values 0.975 | S. cerevisiae deletion strains, locus YLR330W, strain CHS5, hits give low values 1.01 | S. cerevisiae deletion strains, locus YLR342W, strain FKS1 (second series), hits give low values 1.03 | S. cerevisiae deletion strains, locus YLR342W, strain FKS1, hits give low values 0.978 | S. cerevisiae deletion strains, locus YLR357W, strain rsc2, hits give low values 0.979 | S. cerevisiae deletion strains, locus YLR370C, strain arc18, hits give low values 0.987 | S. cerevisiae deletion strains, locus YLR371W, strain rom2, hits give low values 1.01 | S. cerevisiae deletion strains, locus YLR384C, strain iki3, hits give low values 0.987 | S. cerevisiae deletion strains, locus YLR418C, strain cdc73, hits give low values 1.03 | S. cerevisiae deletion strains, locus YML016C, strain PPZ1, hits give low values 1 | S. cerevisiae deletion strains, locus YML032C, strain rad52, hits give low values 1 | S. cerevisiae deletion strains, locus YML120C, strain ndi1, hits give low values 0.999 | S. cerevisiae deletion strains, locus YML124C, strain tub3, hits give low values 1 | S. cerevisiae deletion strains, locus YMR058W, strain fet3, hits give low values 1.01 | S. cerevisiae deletion strains, locus YMR078C, strain ctf18, hits give low values 1.01 | S. cerevisiae deletion strains, locus YMR125W, strain sto1, hits give low values 1.01 | S. cerevisiae deletion strains, locus YMR129W, hits give low values 0.988 | S. cerevisiae deletion strains, locus YMR205C, strain PFK2, hits give low values 0.977 | S. cerevisiae deletion strains, locus YMR223W, strain ubp8, hits give low values 1.04 | S. cerevisiae deletion strains, locus YMR231W, strain pep5, hits give low values 0.998 | S. cerevisiae deletion strains, locus YMR263W, strain SAP30, hits give low values 1.01 | S. cerevisiae deletion strains, locus YMR307W, strain GAS1, hits give low values 0.95 | S. cerevisiae deletion strains, locus YNL067W, strain RPL9B, hits give low values 0.998 | S. cerevisiae deletion strains, locus YNL071W, strain lat1, hits give low values 1 | S. cerevisiae deletion strains, locus YNL183C, strain NPR1, hits give low values 0.962 | S. cerevisiae deletion strains, locus YNL209W, strain ssb2, hits give low values 0.996 | S. cerevisiae deletion strains, locus YNL233W, strain BNI4, hits give low values 1.01 | S. cerevisiae deletion strains, locus YNL248C, strain rpa49, hits give low values 1.01 | S. cerevisiae deletion strains, locus YNL250W, strain rad50, hits give low values 1.02 | S. cerevisiae deletion strains, locus YNL271C, strain bni1, hits give low values 1.01 | S. cerevisiae deletion strains, locus YNL298W, strain CLA4, hits give low values 0.998 | S. cerevisiae deletion strains, locus YNL307C, strain MCK1, hits give low values 1.02 | S. cerevisiae deletion strains, locus YNL322C, strain KRE1 (second series), hits give low values 1 | S. cerevisiae deletion strains, locus YNR049C, strain mso1, hits give low values 0.998 | S. cerevisiae deletion strains, locus YNR052C, strain pop2, hits give low values 0.998 | S. cerevisiae deletion strains, locus YOL012C, strain htz1 1.17 | S. cerevisiae deletion strains, locus YOL147C, strain pex11, hits give low values 1.01 | S. cerevisiae deletion strains, locus YOR001W, strain rrp6, hits give low values 0.98 | S. cerevisiae deletion strains, locus YOR061W, strain CKA2, hits give low values 1 | S. cerevisiae deletion strains, locus YOR069W, strain VPS5, hits give low values 1.01 | S. cerevisiae deletion strains, locus YOR070C, strain gyp1, hits give low values 0.999 | S. cerevisiae deletion strains, locus YOR080W, strain dia2, hits give low values 0.979 | S. cerevisiae deletion strains, locus YOR083W, strain WHI5, hits give low values 0.982 | S. cerevisiae deletion strains, locus YOR106W, strain vam3, hits give low values 0.987 | S. cerevisiae deletion strains, locus YOR136W, strain idh2, hits give low values 1.01 | S. cerevisiae deletion strains, locus YOR144C, strain elg1, hits give low values 1 | S. cerevisiae deletion strains, locus YOR184W, strain ser1, hits give low values 1.04 | S. cerevisiae deletion strains, locus YOR231W, strain MKK1, hits give low values 0.976 | S. cerevisiae deletion strains, locus YOR265W, strain rbl2, hits give low values 0.99 | S. cerevisiae deletion strains, locus YOR270C, strain vph1, hits give low values 1.01 | S. cerevisiae deletion strains, locus YOR290C, strain snf2, hits give low values 0.997 | S. cerevisiae deletion strains, locus YOR316C, strain cot1, hits give low values 1.01 | S. cerevisiae deletion strains, locus YPL051W, strain arl3, hits give low values 0.978 | S. cerevisiae deletion strains, locus YPL055C, strain LGE1, hits give low values 0.999 | S. cerevisiae deletion strains, locus YPL078C, strain atp4, hits give low values 0.974 | S. cerevisiae deletion strains, locus YPL106C, strain sse1, hits give low values 0.946 | S. cerevisiae deletion strains, locus YPL240C, strain hsp82, hits give low values 1 | S. cerevisiae deletion strains, locus YPL256C, strain CLN2, hits give low values 0.992 | S. cerevisiae deletion strains, locus YPR119W, strain clb2, hits give low values 1.01 | S. cerevisiae deletion strains, locus YPR141C, strain kar3, hits give low values 1 | S. cerevisiae deletion strains, locus YPR163C, strain tif3, hits give low values 1 | S. cerevisiae deletion strains, locus YPR167C, strain met16, hits give low values 1.01 | S. cerevisiae deletion strains, strain wtn01, hits give low values 1 | S. cerevisiae strains, strain wild type, hits give low values 0.995

From PubChem BioAssay AID1159580 (chemical genetic matrix, 2015)
